# Measurements from PubChem BioAssay.
# Active and inactive are the calls of the source. Unless noted, the rule behind the calls is not given here.
# Columns and labels:
# [1] = A549 cell viability effects, profiling panel, calcein-AM fluorescence, 48 h, basal (AID 1162); settings: higher = more signal; note: test concentration not given here
# [2] = adipocyte viability effects, profiling panel, cell-based, 3T3-L1 adipocytes, calcein-AM fluorescence, 48 h, basal (AID 1163); settings: 3T3-L1 adipocytes viability, higher = more signal; note: test concentration not given here
# [3] = HepG2 cell viability effects, profiling panel, calcein-AM fluorescence, 48 h, basal (AID 1164); settings: higher = more signal; note: test concentration not given here
# [4] = MM1S cell viability effects, profiling panel, calcein-AM fluorescence, 48 h, basal (AID 1165); settings: higher = more signal;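 note: viability of MM1S multiple myeloma cells under basal unstimulated conditions; test concentration not given here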
# [5] = basal RPMI8226 viability, no added stimulus, profiling panel, cell-based, calcein-AM fluorescence, 48 h, PK04 Diversity Set (AID 1166); settings: RPMI8226 myeloma viability, higher = more signal;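 note: cells grown under basal conditions without added stimulus; test concentration not given here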
# [6] = basal HepG2 mitochondrial membrane potential changes, profiling panel, cell-based, JC-1 fluorescence, 24 h, 100 nL compound (AID 1167); settings: higher = more signal; note: test concentration not given here
# [7] = basal 3T3-L1 adipocyte mitochondrial potential changes, profiling panel, cell-based, JC-1 fluorescence, 3T3-L1 adipocytes, 24 h, 100 nL compound (AID 1168); settings: JC-1 mitochondrial fluorescence, higher = more signal, called active from +8 up or from −8 down; note: test concentration not given here
# [8] = basal RPMI8226 mitochondrial membrane potential changes, profiling panel, cell-based, JC-1 fluorescence, 24 h, 100 nL compound (AID 1169); settings: RPMI8226 myeloma, JC-1 mitochondrial potential fluorescence, higher = more signal; note: test concentration not given here
# [9] = basal MM1S mitochondrial membrane potential changes, profiling panel, cell-based, JC-1 fluorescence, 24 h, 100 nL compound (AID 1170); settings: higher = more signal; note: test concentration not given here
# [10] = A549 lung cancer cell viability effects, profiling panel, resazurin fluorescence, 24 h, PK04 Diversity Set (AID 1171); settings: higher = more signal, called active from +8 up or from −8 down; note: test concentration not given here
# [11] = HepG2 liver cancer cell viability effects, profiling panel, resazurin fluorescence, 24 h, PK04 Diversity Set (AID 1172); settings: higher = more signal; note: test concentration not given here
# [12] = basal S. cerevisiae growth modulation, no modifier, primary screen, OD600, strain BY4716, 24 h, basal condition (AID 1173); settings: OD600, 24 h, higher = more signal, called active from +8 up or from −8 down
# [13] = MM1S myeloma cell viability, profiling panel, resazurin fluorescence, basal, 24 h, PK04 Diversity Set (AID 1174); settings: higher = more signal, called active from +8 up or from −8 down;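 note: MM1S multiple myeloma cell line; test concentration not given here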
# [14] = molecular target: Dihydroorotate dehydrogenase (quinone), mitochondrial (Plasmodium falciparum (isolate 3D7)) (UniProt Q08210); test: PfDHODH enzyme inhibitors, primary screen, biochemical, C-terminal His tag, absorbance 600 nm (AID 1175); settings: DCIP absorbance 600 nm, higher = more signal, called active from +8 up or from −8 down;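 note: recombinant parasite enzyme with a five histidine tag at its C terminus; test concentration not given here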
# Dihydroorotate dehydrogenase (quinone), mitochondrial (Plasmodium falciparum (isolate 3D7)), sequence (Q08210 whole entry, looked up): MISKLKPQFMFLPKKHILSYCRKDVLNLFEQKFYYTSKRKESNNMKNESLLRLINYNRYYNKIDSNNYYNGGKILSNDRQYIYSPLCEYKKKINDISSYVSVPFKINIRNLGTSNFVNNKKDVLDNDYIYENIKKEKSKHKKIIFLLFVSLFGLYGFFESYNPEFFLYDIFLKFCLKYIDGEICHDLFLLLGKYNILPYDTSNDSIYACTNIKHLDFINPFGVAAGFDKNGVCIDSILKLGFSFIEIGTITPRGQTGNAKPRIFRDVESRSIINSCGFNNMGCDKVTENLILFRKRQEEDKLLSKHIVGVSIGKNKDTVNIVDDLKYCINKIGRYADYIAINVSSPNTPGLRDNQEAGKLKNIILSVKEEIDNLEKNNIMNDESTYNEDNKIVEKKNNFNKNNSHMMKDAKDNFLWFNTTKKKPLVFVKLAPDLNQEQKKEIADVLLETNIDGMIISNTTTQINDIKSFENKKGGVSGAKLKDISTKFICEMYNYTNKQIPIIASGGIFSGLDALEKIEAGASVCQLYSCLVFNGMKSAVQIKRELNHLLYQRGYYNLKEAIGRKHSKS
# [15] = P. aeruginosa biofilm formation inhibitors, primary screen, strain PAO1, LB-PBS medium, absorbance 600 nm (AID 1176); note: test concentration not given here; settings: P. aeruginosa PAO1 growth/biofilm, A600, 12 h; higher = more signal
# [16] = S. cerevisiae RM11-1a growth modifiers, primary screen, strain RM11-1a, OD600, basal, 24 h (AID 1177); settings: OD600, 24 h, higher = more signal, called active from +8 up or from −8 down;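 note: cultures grown under basal conditions with no added stressor; test concentration not given here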
# [17] = E. coli acrAB mutant growth effects, primary screen, E. coli filamentation inducers, strain DRC39, OD650, 24 h (AID 1178); settings: higher = more signal, called active from +8 up or from −8 down;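 note: growth measured as culture turbidity by optical density at 650 nm; test concentration not given here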
# [18] = E. coli acrAB mutant growth effects, primary screen, E. coli filamentation inducers, strain DRC39, OD650, 48 h (AID 1179);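 note: screen aims at cell division blockers that make cells filament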; settings: E. coli DRC39 delta-acrAB growth, higher = more signal, called active from +8 up or from −8 down
# [19] = RPMI8226 myeloma cell viability, profiling panel, resazurin fluorescence, basal, 24 h, PK04 Diversity Set (AID 1180); settings: higher = more signal;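 note: RPMI8826 multiple myeloma cell line at 5000 cells per well; test concentration not given here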
# [20] = molecular target: E3 ubiquitin-protein ligase XIAP (Homo sapiens) (UniProt P98170); test: XIAP binders, primary screen, biophysical, small-molecule microarray, fluorescence 635 nm (AID 1181); settings: small-molecule microarray binding, higher = more signal;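 note: score merges 667 nm emission and signal to noise over triplicate slides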
# E3 ubiquitin-protein ligase XIAP (Homo sapiens), sequence (P98170 whole entry, looked up): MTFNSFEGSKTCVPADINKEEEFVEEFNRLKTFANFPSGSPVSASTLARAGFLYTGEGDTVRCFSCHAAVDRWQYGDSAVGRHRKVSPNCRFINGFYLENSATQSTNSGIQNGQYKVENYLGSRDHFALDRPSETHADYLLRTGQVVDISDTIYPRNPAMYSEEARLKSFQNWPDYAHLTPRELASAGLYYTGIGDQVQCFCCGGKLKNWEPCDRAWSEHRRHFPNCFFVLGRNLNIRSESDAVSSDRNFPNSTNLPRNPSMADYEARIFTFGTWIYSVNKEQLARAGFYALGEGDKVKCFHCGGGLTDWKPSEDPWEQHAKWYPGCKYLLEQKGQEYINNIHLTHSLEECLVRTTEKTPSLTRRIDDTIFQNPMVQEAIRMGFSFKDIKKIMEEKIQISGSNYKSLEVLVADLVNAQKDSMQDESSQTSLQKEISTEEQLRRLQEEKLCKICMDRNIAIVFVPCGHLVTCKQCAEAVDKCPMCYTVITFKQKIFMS
SMILES,z-score [1],z-score [2],z-score [3],z-score [4],z-score [5],z-score [6],z-score [7],z-score [8],z-score [9],z-score [10],z-score [11],z-score [12],z-score [13],composite z-score [14],z-score [15],z-score [16],z-score [17],z-score [18],z-score [19],composite z-score [20]
O=C1C[C@@](C(=O)NCCN2CCOCC2)(c2ccc([N+](=O)[O-])cc2)[C@@H](c2ccc(CO)cc2)N1C1CCCCC1,1.16,0.936,0.339,0.324,0.633,0.899,0.295 (inactive),0.36,1.22,0.981 (inactive),-0.0886,-0.359 (inactive),0.836 (inactive),0.231 (inactive),0.292 (inactive),-0.206 (inactive),0.497 (inactive),0.274 (inactive),0.906,-0.142
CN1C(=O)C2C=CC(C(O)c3ccc(N(C)C)cc3)N(Nc3ccc([N+](=O)[O-])cc3[N+](=O)[O-])C2C1=O (centres undefined),1.09,-0.459,-0.0167,-0.126,-0.4,-0.672,-1.06 (inactive),0.0429,-0.0883,0.0697 (inactive),0.183,0.111 (inactive),-0.355 (inactive),-0.548 (inactive),0.558 (inactive),-0.29 (inactive),-0.243 (inactive),-0.411 (inactive),0.236,-0.0023
O=C(NCc1ccccc1)[C@@]1(CCS(=O)(=O)c2ccccc2)COC(c2ccc(OCCCO)cc2)=N1,1.29,0.897,-0.0721,-2.26,-0.256,1.61,1.11 (inactive),-0.263,-0.944,-0.335 (inactive),0.929,0.0648 (inactive),-0.12 (inactive),-0.297 (inactive),,1.52 (inactive),2.95 (inactive),1.9 (inactive),-0.0092,0.272
CCCN1C(=O)[C@@]2(CCS(=O)(=O)c3ccccc3)N=C(c3ccc(OCCCO)cc3)O[C@H]2c2ccccc21,-1.3,2.41,-0.64,-0.454,-3.68,0.241,0.535 (inactive),-1.31,-0.148,-1.33 (inactive),-0.561,1.27 (inactive),-1.03 (inactive),2.02 (inactive),0.469 (inactive),1.56 (inactive),0.861 (inactive),0.163 (inactive),-2.15,-0.072
COCCOC(=O)N1C(=O)[C@@]2(c3cc(C#CCCO)ccc31)[C@H](c1ccc(OCCO)cc1)N1[C@H](c3ccccc3)[C@H](c3ccccc3)OC(=O)[C@H]1[C@@H]2C(=O)NC[C@H](O)c1ccccc1,0.0831,1.33,-0.796,0.0067,-1.06,-0.0377,0.357 (inactive),0.0686,-0.709,0.703 (inactive),0.542,1.64 (inactive),-0.149 (inactive),1.06 (inactive),1.39 (inactive),2.33 (inactive),0.0733 (inactive),-0.534 (inactive),0.471,0.106
O=C1C2C=CC(C(O)Cc3ccccc3)N(Nc3ccc([N+](=O)[O-])cc3)C2C(=O)N1c1ccccc1 (centres undefined),-0.356,-0.116,0.0181,0.568,-0.0631,-1.36,0.0226 (inactive),0.517,-0.876,0.007 (inactive),-0.346,-0.168 (inactive),-0.824 (inactive),-0.75 (inactive),0.946 (inactive),-0.518 (inactive),-1.22 (inactive),0.0196 (inactive),-0.358,0.202
O=C1OCC=C[C@H]2OC34C=CCN(Cc5ccccc5)C(=O)[C@H]3N(CCO)C(=O)[C@@H]4[C@@H]12 (some centres undefined),0.125,0.474,-0.885,1.12,0.44,-0.255,0.367 (inactive),-0.0019,-0.216,0.54 (inactive),1.21,-0.999 (inactive),1.6 (inactive),-0.415 (inactive),0.317 (inactive),-0.77 (inactive),0.508 (inactive),0.186 (inactive),0.894,-0.16
CCCC[C@@H]1C[C@H]1[C@@H](NC(=O)c1cccs1)c1ccc(Cl)cc1,-1.36,1.11,-1.02,-0.992,-2.99,-1.16,0.53 (inactive),-0.912,-0.53,0.6 (inactive),-0.513,0.831 (inactive),-0.0593 (inactive),-3.8 (inactive),2.82 (inactive),0.595 (inactive),-0.249 (inactive),-0.586 (inactive),0.513,0.267
C=C(CCCC)/C(=C/C[C@H](OC(=O)c1ccncc1)c1cccc(OCCO)c1)c1cc(C(=O)OC)ccc1OC,0.215,2.52,0.0827,-1.78,-1.93,4.13,-0.174 (inactive),-0.337,-0.342,2.6 (inactive),1.06,-0.0252 (inactive),0.585 (inactive),-1.61 (inactive),-0.988 (inactive),-0.549 (inactive),-0.232 (inactive),-0.0622 (inactive),0.15,-0.0916
